# High-throughput results from PubChem.
# In the library only some 1.6% were active in any assay of this set; here they are far more common.
# KCNQ2 block: rat KCNQ2 potassium channel inhibitors, primary screen, cell-based, CHO-K1, FluxOR thallium flux, B-score | 20 min; hits give low values | Potassium voltage-gated channel subfamily KQT member 2 (Rattus norvegicus), O88943 | B-score at 10 µM | 310,000 compounds, 1.1% hits;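 active = fluorescence ratio B-score at most minus 3 library SDs, with starting brightness B-score within 2 library SDs, cut at about -5.5 in these data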
# Target sequence (O88943 whole entry, looked up): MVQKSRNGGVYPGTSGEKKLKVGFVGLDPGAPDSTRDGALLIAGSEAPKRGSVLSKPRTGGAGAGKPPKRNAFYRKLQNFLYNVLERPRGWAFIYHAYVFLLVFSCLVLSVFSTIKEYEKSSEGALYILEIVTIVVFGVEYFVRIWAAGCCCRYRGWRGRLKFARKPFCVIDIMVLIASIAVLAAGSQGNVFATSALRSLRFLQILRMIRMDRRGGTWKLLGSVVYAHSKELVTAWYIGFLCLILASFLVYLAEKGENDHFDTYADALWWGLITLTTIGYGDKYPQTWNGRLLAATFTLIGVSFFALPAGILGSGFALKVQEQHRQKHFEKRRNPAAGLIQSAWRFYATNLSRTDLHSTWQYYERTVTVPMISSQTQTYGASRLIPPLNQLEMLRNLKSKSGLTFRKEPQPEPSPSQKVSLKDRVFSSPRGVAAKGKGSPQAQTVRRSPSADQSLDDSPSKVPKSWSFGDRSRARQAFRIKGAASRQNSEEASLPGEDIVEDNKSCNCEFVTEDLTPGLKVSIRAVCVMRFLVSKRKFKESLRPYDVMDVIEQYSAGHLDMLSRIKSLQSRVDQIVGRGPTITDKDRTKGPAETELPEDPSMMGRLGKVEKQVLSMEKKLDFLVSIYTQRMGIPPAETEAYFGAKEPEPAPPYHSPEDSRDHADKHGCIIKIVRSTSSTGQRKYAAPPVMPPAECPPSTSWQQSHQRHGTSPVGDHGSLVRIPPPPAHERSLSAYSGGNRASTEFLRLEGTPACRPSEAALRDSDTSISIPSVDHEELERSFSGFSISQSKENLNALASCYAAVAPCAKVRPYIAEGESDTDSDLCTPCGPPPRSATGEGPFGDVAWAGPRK
# KCNQ2 enhance: potentiators of rat KCNQ2 potassium channel. 310,000 compounds, 0.54% hits. CHO-K1 KCNQ2, FluxOR thallium flux fluorescence; hits give high values. B-score at 10 µM;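 active = fluorescence ratio B-score at least 3 SD of library B-scores, with initial fluorescence B-score within 3 of them, cut at about 5.3 in these data; same plate scores as AID 2156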;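 also: B-score of peak minus minimum over baseline fluorescence ratio after K+ and Tl+ stimulus; positive B-score means potentiation of KCNQ2 with more thallium influx and brighter signal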
# KCNQ2 inh conf: rat KCNQ2 potassium channel inhibitors, confirmation, cell-based, thallium flux; shares compounds with KCNQ2 block; KCNQ2-expressing cells, inhibition; hits give low values; activity change, negative = inhibition, % at 10 µM; 1,000 compounds, 57% hits;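 also: 0% = vehicle wells and values are ratio percent relative to vehicle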
# KCNQ1 spec: human KCNQ1 channel inhibition, counter-screen for KCNQ2 inhibitor project, cell-based, FluxOR thallium flux; activity change, negative = inhibition, % at 10 µM; 1,000 compounds, 15% hits; shares compounds with KCNQ2 block; KCNQ1-expressing cells, FluxOR thallium flux fluorescence; hits give low values;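 active = activity change at least 3 SD of negative controls below their mean in both duplicate wells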;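 also: CHO cells stably transfected with KCNQ1 and depolarized by potassium stimulus; peak minus minimum fluorescence over baseline after thallium addition; 0% = vehicle negative control and -100% = blank without thallium stimulus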
# CHO parental ctr: thallium flux change in parental CHO cells, counter-screen for KCNQ2 inhibitor project; shares compounds with KCNQ2 block; hits give low values; activity change, % at 10 µM; 1,000 compounds, 14% hits;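 also: 0% = vehicle negative controls with stimulus buffer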
# KCNQ2 inh confirm: rat KCNQ2 channel inhibitors, confirmation, cell-based, automated patch clamp, single concentration; shares compounds with KCNQ2 block; KCNQ2-expressing cells, automated patch clamp current; calls only at 10 µM; 550 compounds, 49% hits; AID 588531, 2011
# Starred values were filed as active, the others as inactive; i = inactive; · = no result given; + = active, no number. Unless noted, no rule for the calls is given here.
SMILES,KCNQ2 block,KCNQ2 enhance,KCNQ2 inh conf,KCNQ1 spec,CHO parental ctr,others
CCOc1ccc(OCc2ccc(C(=O)N3CCCCC3)o2)cc1,i,0.18,·,·,·,
CC(=O)N(CCC(Cc1ccccc1)c1ccc2c(c1)OCO2)Cc1ccccc1F (configuration not stated),-7.16*,-7.16,-35.0%*,i,i,KCNQ2 inh confirm=i
C=CCNC(=O)CN(Cc1ccccc1)S(=O)(=O)c1ccc(C)cc1,i,·,·,·,·,
Cc1ccc(N2CC(=O)N(c3ccc(C)cc3)CC2=O)cc1,i,·,·,·,·,
CC(=O)Nc1ccc(OC(F)(F)Cl)cc1,i,1.43,·,·,·,
CC(C)(C)n1nnnc1C(c1ccc(F)cc1)N(Cc1ccc(F)cc1)Cc1ccco1 (configuration not stated),-10.6*,-10.6,-30.5%*,i,i,KCNQ2 inh confirm=i
CCN(CC(=O)Nc1ccc2c(c1)OCCO2)C(=O)/C=C/c1ccc(OC)cc1OC,i,·,·,·,·,
O=C(/C=C/c1ccccc1Cl)c1cccnc1,-7.95*,-7.95,-36.5%*,-32.0%*,-32.0%*,KCNQ2 inh confirm=i
CCCCC(C(=O)NC1CCCC1)N(Cc1ccco1)C(=O)Cn1nnc(-c2ccc(F)cc2)n1 (configuration not stated),-7.24*,-7.24,·,·,·,
CCOC(=O)C1CCCN(CC(=O)NC2=Nc3ccccc3N=C(C)C2c2ccccc2)C1 (configuration not stated),i,·,·,·,·,
COc1ccc2oc(C(=O)N3CCN(C(=O)c4ccco4)CC3)c(C)c2c1,i,3.3,·,·,·,
CC1=NNC(=O)C1C(c1ccc(F)cc1)C(C#N)C#N (configuration not stated),i,·,·,·,·,
O=C(NCc1ccccn1)c1ccc(=O)oc1,i,·,·,·,·,
Cc1cc(N2CCC(C)CC2)n2ncc(-c3ccccc3)c2n1,-8.3*,-8.3,-16.0%*,i,i,KCNQ2 inh confirm=i
COCCNC(=O)C(c1ccc(C)cc1)N(Cc1ccco1)C(=O)CCC(=O)Nc1ccccn1 (configuration not stated),i,0.04,·,·,·,
COc1cc2c(cc1OC)CN(CCC(=O)c1ccc(Br)cc1)CC2,-9.58*,-9.58,-45.0%*,-43.0%*,-35.5%*,KCNQ2 inh confirm=i
CCOC(=O)N1CCN(C(=O)c2ccc3c(c2)N=C(CC)c2cc(C)ccc2S3)CC1,i,·,·,·,·,
COC(=O)Cn1cc(C(=O)OC)cc(Br)c1=O,i,0.56,·,·,·,
Cc1ccc(NC2=C(C(=O)c3ccccc3)N(C)S(=O)(=O)c3ccccc32)cc1,-11.9*,-11.9,-27.5%*,i,i,KCNQ2 inh confirm=i
CCCCNC(=O)C1CCCN(S(=O)(=O)CC)C1 (configuration not stated),i,·,·,·,·,
CN(C)CCCN1c2ccccc2Sc2ccc(C(F)(F)F)cc21,i,·,·,·,·,
CCOC(=O)C1=C(OCc2ccc(Cl)cc2)C2C=C(C)C=CC2N=C1 (configuration not stated),i,·,·,·,·,
CC1=C(C(=O)NCc2ccc3c(c2)OCO3)C2(CCC(C)CC2)OC1=O (configuration not stated),-9.37*,-9.37,i,i,i,
CCCn1c(=O)c(C(=O)NCCc2ccccc2)c(O)c2ccccc21,i,·,·,·,·,
CCn1c(O)c(N=NC(=O)Cc2csc(N3CCOCC3)n2)c2ccccc21,i,·,·,·,·,
SMILES,KCNQ2 block,KCNQ2 enhance,KCNQ2 inh conf,KCNQ1 spec,CHO parental ctr,others
CCS(=O)(=O)c1ccc2oc(SCC(=O)Nc3ccc(OC)cc3OC)nc2c1,i,0.67,·,·,·,
O=C(CSc1nnc(-c2ccncc2)n1Cc1ccco1)OC1CCCCC1,i,·,·,·,·,
Cc1c(C)n(C(=O)CN2CCN(c3ccccc3)CC2)c2ccccc12,-7.82*,-7.82,i,i,i,
CCN1C(=NCCc2ccccn2)N[C@@H](c2cccc(F)c2)C(C(=O)OC)=C1C,i,0.23,·,·,·,
CCc1cc2c3c([nH]c2cc1S(=O)(=O)N1CCC2(CC1)OCCO2)CCCC3=O,i,1.58,·,·,·,
COc1cccc(CNc2cc(C)ccn2)c1O,i,0.73,·,·,·,
O=C(COC(=O)c1cccc(Cl)c1)NCCN1C(=O)CSC1=O,i,0.05,·,·,·,
Cc1cccc(OCC(=O)Nc2ccc(S(=O)(=O)N3CCN(C)CC3)cc2)c1,i,0.21,·,·,·,
COc1cccc(/C=C2\SC(=O)N(CCC(=O)NNC(=O)c3ccccc3Cl)C2=O)c1,i,0.2,·,·,·,
O=C(NCc1ccco1)c1ccc(C(F)(F)F)cc1,i,1.02,·,·,·,
CCOc1ccc(C(=O)Nc2cccc(C(=O)O)c2)cc1Cl,i,1.1,·,·,·,
Cc1ccc(CN2CCN(/N=C/c3ccc(C(=O)O)cc3)CC2)c(C)c1,-7.33*,-7.33,-26.5%*,i,i,KCNQ2 inh confirm=+
O=C(/C=C/c1ccc(Br)cc1)c1ccco1,i,·,·,·,·,
CCCCNC(=S)Nc1ccc(SC(F)F)cc1,i,0.4,·,·,·,
CC(C)=CCc1c(O)cc2oc3c(CC=C(C)C)c(O)c(O)c(CC=C(C)C)c3c(=O)c2c1O,-11.9*,-11.9,-48.0%*,-42.5%*,-27.5%*,KCNQ2 inh confirm=i
Cc1nc(Sc2ccc(Br)cc2)c(C#N)c(C)c1[N+](=O)[O-],-7.65*,-7.65,-20.5%*,i,i,KCNQ2 inh confirm=i
CN1CCN(c2ccc(Cl)cc2NC(=O)/C=C/c2ccc(F)cc2)CC1,-5.64*,-5.64,·,·,·,
CSc1cccc(CN2CCCC(CO)(Cc3cccc(Cl)c3)C2)c1 (configuration not stated),-6.99*,-6.99,i,i,i,
O=C(Nc1ccccc1Cl)C1CC(=O)n2c(nc3ccccc32)N1 (configuration not stated),i,·,·,·,·,
COc1ccc(O[C@H]2C=C[C@@H](c3ccccc3)O[C@@H]2COC(=O)CC/C(C)=N/OC[C@@H](O)COCc2ccco2)cc1,i,·,·,·,·,
Fc1ccc(-c2csc(N3CCC(c4ccccc4)C3)n2)cc1 (configuration not stated),-9.49*,-9.49,i,i,i,
CCOc1ccccc1NC(=O)C(OC(=O)c1ccc(O)cc1)c1ccccc1 (configuration not stated),i,·,·,·,·,
Cc1cccc(NC(=S)NNC(=O)CC(C)O)c1C (configuration not stated),i,·,·,·,·,
CCN(CC)CCCNC1CCS(=O)(=O)C1 (configuration not stated),-6.71*,-6.71,i,i,i,
Cc1cccc(N(C)S(=O)(=O)c2ccc(-c3cc(C)no3)s2)c1,-7.03*,-7.03,i,i,i,
O=C(CCc1nnc(CCCCc2ccccc2)o1)NCc1cccc(F)c1,i,·,·,·,·,
O=C(c1cncc(Br)c1)N1CCN(S(=O)(=O)c2ccccc2)CC1,i,1.39,·,·,·,
